These sequences were tested against ALX4 (Homo sapiens, UniProt Q9H161 200-286) (assay: PBM; 200 nM protein, PBS). Conditions: dsDNA, one strand shown.
Chain of ALX4 (Homo sapiens, UniProt Q9H161 200-286) (Q9H161 200-286): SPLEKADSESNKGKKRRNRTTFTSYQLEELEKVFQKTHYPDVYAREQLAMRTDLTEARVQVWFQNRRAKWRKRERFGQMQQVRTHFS

Sequence	binding signal
CGCCTTGA	8.09 upbm affinity estimate (log intensity, higher = more binding, comparable within an allelic series)
GAGGACCC	7.88 upbm affinity estimate (log intensity, higher = more binding, comparable within an allelic series)
CCCTCACG	8.1 upbm affinity estimate (log intensity, higher = more binding, comparable within an allelic series)
ATAACCTC	9.88 upbm affinity estimate (log intensity, higher = more binding, comparable within an allelic series)
CCGTAGCC	8.11 upbm affinity estimate (log intensity, higher = more binding, comparable within an allelic series)
AGAGCCTC	7.96 upbm affinity estimate (log intensity, higher = more binding, comparable within an allelic series)
ATTAACCA	12.4 upbm affinity estimate (log intensity, higher = more binding, comparable within an allelic series)
AATTTTGA	11.1 upbm affinity estimate (log intensity, higher = more binding, comparable within an allelic series)
ATCAATCA	11.7 upbm affinity estimate (log intensity, higher = more binding, comparable within an allelic series)
CGTGCTCC	8.3 upbm affinity estimate (log intensity, higher = more binding, comparable within an allelic series)
GAATACAA	9.67 upbm affinity estimate (log intensity, higher = more binding, comparable within an allelic series)
ATTACGAA	11.4 upbm affinity estimate (log intensity, higher = more binding, comparable within an allelic series)
ATGATAAA	10.4 upbm affinity estimate (log intensity, higher = more binding, comparable within an allelic series)
CCACCGGC	8.04 upbm affinity estimate (log intensity, higher = more binding, comparable within an allelic series)
ACAGCTCT	8.24 upbm affinity estimate (log intensity, higher = more binding, comparable within an allelic series)
AGAGAGCG	8.15 upbm affinity estimate (log intensity, higher = more binding, comparable within an allelic series)
GTCGGCGA	8.22 upbm affinity estimate (log intensity, higher = more binding, comparable within an allelic series)
CCTCCTAC	7.75 upbm affinity estimate (log intensity, higher = more binding, comparable within an allelic series)
CCATTATC	11.3 upbm affinity estimate (log intensity, higher = more binding, comparable within an allelic series)
CGACGCAG	7.86 upbm affinity estimate (log intensity, higher = more binding, comparable within an allelic series)

Sequence	binding signal
AACGACAT	9.98 upbm affinity estimate (log intensity, higher = more binding, comparable within an allelic series)
GAGGGAGC	8.04 upbm affinity estimate (log intensity, higher = more binding, comparable within an allelic series)
CGGCCGAC	7.76 upbm affinity estimate (log intensity, higher = more binding, comparable within an allelic series)
ATTGGTGA	10.4 upbm affinity estimate (log intensity, higher = more binding, comparable within an allelic series)
CTTCCCGC	8.12 upbm affinity estimate (log intensity, higher = more binding, comparable within an allelic series)
ATAACCAA	10.1 upbm affinity estimate (log intensity, higher = more binding, comparable within an allelic series)
GTAAAATA	10.2 upbm affinity estimate (log intensity, higher = more binding, comparable within an allelic series)
GGTTATCA	9.51 upbm affinity estimate (log intensity, higher = more binding, comparable within an allelic series)
GAGCACCC	7.99 upbm affinity estimate (log intensity, higher = more binding, comparable within an allelic series)
CCAGGACG	8.2 upbm affinity estimate (log intensity, higher = more binding, comparable within an allelic series)
CCTGCAGG	8.12 upbm affinity estimate (log intensity, higher = more binding, comparable within an allelic series)
CCTCAGGC	8.2 upbm affinity estimate (log intensity, higher = more binding, comparable within an allelic series)
CTCTCGCC	7.89 upbm affinity estimate (log intensity, higher = more binding, comparable within an allelic series)
CATCAATC	10.6 upbm affinity estimate (log intensity, higher = more binding, comparable within an allelic series)
GGGTGACC	8.07 upbm affinity estimate (log intensity, higher = more binding, comparable within an allelic series)
AAGCCGGC	7.99 upbm affinity estimate (log intensity, higher = more binding, comparable within an allelic series)
CCCTTCCA	8.25 upbm affinity estimate (log intensity, higher = more binding, comparable within an allelic series)
CTCCGGCC	8.03 upbm affinity estimate (log intensity, higher = more binding, comparable within an allelic series)
AGCCGTGC	7.92 upbm affinity estimate (log intensity, higher = more binding, comparable within an allelic series)
AACTTACA	9.85 upbm affinity estimate (log intensity, higher = more binding, comparable within an allelic series)

These sequences were tested against PRRX1 (Homo sapiens, UniProt P54821 80-166, F113S) (assay: PBM; 200 nM protein, PBS). Conditions: dsDNA, one strand shown.
Chain of PRRX1 (P54821 80-166 F113S): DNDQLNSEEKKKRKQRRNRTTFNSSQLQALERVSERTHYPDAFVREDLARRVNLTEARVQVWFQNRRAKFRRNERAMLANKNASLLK

Sequence	binding signal
GAGGACCC	9.19 upbm affinity estimate (log intensity, higher = more binding, comparable within an allelic series)
GTCGGCGA	9.28 upbm affinity estimate (log intensity, higher = more binding, comparable within an allelic series)
GAGCACCC	9.2 upbm affinity estimate (log intensity, higher = more binding, comparable within an allelic series)

The sequences below were run against HOXB6 (Homo sapiens, UniProt P17509 132-218, K202E) (assay: PBM; 200 nM protein, PBS). Conditions: dsDNA, one strand shown.
Chain of HOXB6 (P17509 132-218 K202E): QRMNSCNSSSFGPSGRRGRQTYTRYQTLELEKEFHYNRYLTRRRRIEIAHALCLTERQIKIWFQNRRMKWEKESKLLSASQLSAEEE

Sequence	binding signal
CCACCGGC	8.97 upbm affinity estimate (log intensity, higher = more binding, comparable within an allelic series)
CTTCCCGC	9.12 upbm affinity estimate (log intensity, higher = more binding, comparable within an allelic series)
CCTGCAGG	9.05 upbm affinity estimate (log intensity, higher = more binding, comparable within an allelic series)
CATCAATC	9.69 upbm affinity estimate (log intensity, higher = more binding, comparable within an allelic series)

These sequences were tested against ALX4 (Homo sapiens, UniProt Q9H161 200-286, Q225E) (assay: PBM; 200 nM protein, PBS). Conditions: dsDNA, one strand shown.
Chain of ALX4 (Homo sapiens, UniProt Q9H161 200-286, Q225E) (Q9H161 200-286 Q225E): as the sequence (Q9H161 200-286) above, with Q26E counted along it

Sequence	binding signal
CGCCTTGA	8.15 upbm affinity estimate (log intensity, higher = more binding, comparable within an allelic series)
GAGGACCC	7.98 upbm affinity estimate (log intensity, higher = more binding, comparable within an allelic series)
CCCTCACG	8.28 upbm affinity estimate (log intensity, higher = more binding, comparable within an allelic series)
ATAACCTC	9.24 upbm affinity estimate (log intensity, higher = more binding, comparable within an allelic series)
CCGTAGCC	8.21 upbm affinity estimate (log intensity, higher = more binding, comparable within an allelic series)
AGAGCCTC	7.95 upbm affinity estimate (log intensity, higher = more binding, comparable within an allelic series)
ATTAACCA	11.3 upbm affinity estimate (log intensity, higher = more binding, comparable within an allelic series)
AATTTTGA	10.2 upbm affinity estimate (log intensity, higher = more binding, comparable within an allelic series)
ATCAATCA	10.5 upbm affinity estimate (log intensity, higher = more binding, comparable within an allelic series)
CGTGCTCC	8.41 upbm affinity estimate (log intensity, higher = more binding, comparable within an allelic series)
GAATACAA	9.34 upbm affinity estimate (log intensity, higher = more binding, comparable within an allelic series)
ATTACGAA	10.3 upbm affinity estimate (log intensity, higher = more binding, comparable within an allelic series)
ATGATAAA	9.81 upbm affinity estimate (log intensity, higher = more binding, comparable within an allelic series)
CCACCGGC	7.94 upbm affinity estimate (log intensity, higher = more binding, comparable within an allelic series)
ACAGCTCT	8.19 upbm affinity estimate (log intensity, higher = more binding, comparable within an allelic series)
AGAGAGCG	8.26 upbm affinity estimate (log intensity, higher = more binding, comparable within an allelic series)
GTCGGCGA	8.22 upbm affinity estimate (log intensity, higher = more binding, comparable within an allelic series)
CCTCCTAC	8.06 upbm affinity estimate (log intensity, higher = more binding, comparable within an allelic series)
CCATTATC	10.2 upbm affinity estimate (log intensity, higher = more binding, comparable within an allelic series)
CGACGCAG	7.87 upbm affinity estimate (log intensity, higher = more binding, comparable within an allelic series)

Sequence	binding signal
AACGACAT	9.4 upbm affinity estimate (log intensity, higher = more binding, comparable within an allelic series)
GAGGGAGC	8.01 upbm affinity estimate (log intensity, higher = more binding, comparable within an allelic series)
CGGCCGAC	8.04 upbm affinity estimate (log intensity, higher = more binding, comparable within an allelic series)
ATTGGTGA	9.78 upbm affinity estimate (log intensity, higher = more binding, comparable within an allelic series)
CTTCCCGC	8.22 upbm affinity estimate (log intensity, higher = more binding, comparable within an allelic series)
ATAACCAA	9.6 upbm affinity estimate (log intensity, higher = more binding, comparable within an allelic series)
GTAAAATA	9.6 upbm affinity estimate (log intensity, higher = more binding, comparable within an allelic series)
GGTTATCA	9.1 upbm affinity estimate (log intensity, higher = more binding, comparable within an allelic series)
GAGCACCC	8.37 upbm affinity estimate (log intensity, higher = more binding, comparable within an allelic series)
CCAGGACG	8.31 upbm affinity estimate (log intensity, higher = more binding, comparable within an allelic series)
CCTGCAGG	8.04 upbm affinity estimate (log intensity, higher = more binding, comparable within an allelic series)
CCTCAGGC	8.19 upbm affinity estimate (log intensity, higher = more binding, comparable within an allelic series)
CTCTCGCC	8.06 upbm affinity estimate (log intensity, higher = more binding, comparable within an allelic series)
GGGTGACC	8.31 upbm affinity estimate (log intensity, higher = more binding, comparable within an allelic series)
AAGCCGGC	8.26 upbm affinity estimate (log intensity, higher = more binding, comparable within an allelic series)
CCCTTCCA	8.35 upbm affinity estimate (log intensity, higher = more binding, comparable within an allelic series)
CTCCGGCC	8.06 upbm affinity estimate (log intensity, higher = more binding, comparable within an allelic series)
AGCCGTGC	8.07 upbm affinity estimate (log intensity, higher = more binding, comparable within an allelic series)
AACTTACA	9.42 upbm affinity estimate (log intensity, higher = more binding, comparable within an allelic series)

Reference: publication PMC11006913
